Hits are enriched below; roughly 1.6% of the tested compounds scored in any of these assays.
PriA SSB inh: K. pneumoniae PriA-SSBct interaction inhibition; AID 1272365; inhibition, % at 33 µM; 430,000 compounds, 0.6% hits; AlphaScreen SSBct-PriA binding, biotinylated peptide; in the data active = inhibition mostly above about 37%, no sharp cut-off; inactive = mostly below about 20%;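 also: plate controls were negative control peptide for no effect and reference peptide for full effect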
PrPC surface inh: cell surface PrPC inhibition, primary TR-FRET screen; P04156; TR-FRET read-out; inhibition, % at 13.8 µM; 370,000 compounds, 0.43% hits; AID 720596; in the data active = inhibition above about 24%; also: 0% = median of the test wells and 100% = reference compound wells
3CLpro inhibitor: SARS-CoV 3CLpro protease inhibition; 290,000 compounds, 0.14% hits; P0C6X7; recombinant SARS-CoV 3CLpro, quenched FRET peptide cleavage; inhibition, % at 6 µM; AID 1706; in the data active = inhibition above about 12%
BH1578 lux ind: induces V. cholerae light production without autoinducers. V. cholerae BH1578 lux reporter, luminescence, 6 h. 350,000 compounds, 0.16% hits. activation, % at 18.7 µM. AID 588436; in the data active = activation mostly above about 9.7%, no sharp cut-off
PfHsp40 rescue: restores yeast growth despite PfHsp40 toxicity | S. cerevisiae expressing PfHsp40, growth rescue, ATP luminescence | growth rescue, % at 12.5 µM | 340,000 compounds, 0.68% hits | AID 504582; in the data active = growth rescue above about 28%, passing the limit was not always enough;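 also: yeast W303a lacking pdr1 and pdr3 grown in galactose medium; growth measured after three days at 30 °C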
PrP 5UTR inh: inhibition of PrP 5' UTR reporter expression; cell-based PrP 5' UTR mRNA reporter, plate reader; inhibition, % (no concentration beside the values); 340,000 compounds, 0.35% hits; AID 488862; in the data active = inhibition above about 52%; also: 0 = median of the neutral control wells
PrPC TRFRET cf: cell surface PrPC inhibition, TR-FRET confirmation | shares compounds with PrPC surface inh | cell surface PrPC level | inhibition, % at 13.8 µM | 1,500 compounds, 65% hits | AID 743200; in the data active = inhibition above about 25%
LD9 tox: kills or reduces viability of LD9 cells in PrPc counter-screen | 1,500 compounds, 29% hits | AID 743201 | inhibition, % at 13.8 µM | shares compounds with PrPC surface inh | LD9 cells cytotoxicity, luminescence viability; in the data active = inhibition above about 9.5%
The depositor's hits bear a star.

Cc1csc(NC(=O)c2cc3c(C)nn(Cc4ccccc4Cl)c3s2)n1 was read as PriA SSB inh -16, PrPC surface inh 33*, 3CLpro inhibitor 6, BH1578 lux ind -4, PfHsp40 rescue -1, PrP 5UTR inh -7, PrPC TRFRET cf 24 and LD9 tox -1.
Screening N#CC1=C(N=Cc2cc(Cl)cc(Cl)c2O)CCC1 returned PriA SSB inh 21.
Screening CC[C@@]1(O)C(=O)OCc2c1cc1n(c2=O)Cc2cc3ccccc3nc2-1 returned 3CLpro inhibitor -1.
For CCOC(=O)N1CCN(C(=O)/C(=C/c2ccc(OC)c(OC)c2)NC(=O)c2ccccc2)CC1 the results were PriA SSB inh -20, PrPC surface inh 29*, 3CLpro inhibitor -6, BH1578 lux ind inactive, PfHsp40 rescue 17, PrP 5UTR inh -33, PrPC TRFRET cf -1 and LD9 tox -4.
For COC(=O)CCCCCc1ccc(C(C)=O)s1 the results were PriA SSB inh -14, PrPC surface inh 63*, 3CLpro inhibitor -2, BH1578 lux ind 0, PfHsp40 rescue -1, PrP 5UTR inh -11, PrPC TRFRET cf 77* and LD9 tox 0.
`Brc1ccc2ccc3cccnc3c2n1` gave PriA SSB inh 33.
`CCCCOc1ccc(/C(O)=C2/C(=O)C(=O)N(Cc3cccnc3)C2c2ccncc2)c(C)c1` (stereo unspecified) gave PrPC surface inh 45*, 3CLpro inhibitor 0, BH1578 lux ind -6, PfHsp40 rescue -1, PrP 5UTR inh -13, PrPC TRFRET cf 70* and LD9 tox 2.
For O=C(Cn1nc(-c2cccc([N+](=O)[O-])c2)ccc1=O)NCc1ccco1 the results were PriA SSB inh 13.
`CCc1ccc(NC(=O)c2nc(S(=O)(=O)Cc3ccccc3)ncc2Cl)cc1` gave PrPC surface inh 64*, 3CLpro inhibitor 1, BH1578 lux ind inactive, PfHsp40 rescue 1, PrP 5UTR inh -20, PrPC TRFRET cf 24 and LD9 tox 96*.
O=C(Cc1ccc(F)cc1)NCc1nn(C2CCCC2)c2c1CCCC2 was read as PriA SSB inh -8.
Cn1c(=O)cc(OCCCC(=O)Nc2cc(C(F)(F)F)ccn2)c2ccccc21 was read as PrPC surface inh 29*, PrPC TRFRET cf 42* and LD9 tox 11*.
Screening CC(=O)c1sc(C(C)(C)C)cc1NC(=O)c1ccccc1C(=O)O returned PriA SSB inh 6, PrPC surface inh 36*, 3CLpro inhibitor 9, BH1578 lux ind inactive, PfHsp40 rescue 2, PrP 5UTR inh 3, PrPC TRFRET cf 81* and LD9 tox -1.
`Cc1cccc(OCC(=O)Nc2ccc3nc(C)sc3c2)c1` gave PriA SSB inh -2, PrPC surface inh 3, 3CLpro inhibitor 0, BH1578 lux ind 0, PfHsp40 rescue -1 and PrP 5UTR inh -28.
Screening c1ccc(-c2noc(-c3ccncc3)n2)nc1 returned PriA SSB inh -7, PrPC surface inh -6, 3CLpro inhibitor 1, BH1578 lux ind inactive, PfHsp40 rescue -1 and PrP 5UTR inh -52.
Screening O=C(CSc1nc2c(c(=O)n1CCc1ccccc1)SCC2)NCc1ccc2c(c1)OCO2 returned PriA SSB inh 12.
CC1CCC(NC(=O)CNC(=O)Cc2cccc3ccccc23)CC1 (stereo unspecified) was read as PriA SSB inh -12, PrPC surface inh 31*, 3CLpro inhibitor -4, BH1578 lux ind 0, PfHsp40 rescue 0, PrP 5UTR inh -10, PrPC TRFRET cf 0 and LD9 tox -5.
For CC(C)c1ccc(S(=O)(=O)Nc2ccc3c(c2)CN(C(=O)C2CC2)CC3)cc1 the results were PriA SSB inh -2.
